Structures are written as SMILES. Inconclusive results are not listed. Values without a mark were called inactive. Activity calls are given as the source filed them. The call rests on the fitted dose curve.

From PubChem BioAssay (NCATS) come the findings set out here.
On the % scale 0 is the no-effect control and ±100 the full control effect; potency means the concentration at half of the fitted maximal effect.

The experiment in a line: Cytotoxicity counterscreen for inhibitors of SARS-CoV-2 cell entry (AID 1645845). Further: nearly all actives have a fitted effect of over 50% in size. Particulars: cell viability (SARS-CoV-2 entry assay cells); series mostly up to 57.1 µM; activity change, negative = cytotoxicity: at the top concentration. The method in brief: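 After a 15 min room-temperature ATPLite 1step step, luminescence reflected ATP remaining in HEK293-ACE2 cells exposed to compound for 1 h plus 48 h at 37 C, with percent activity set by cell and no-cell controls.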
`CCc1cc(/C(C)=N/OCc2ccc(C3CCCCC3)c(C(F)(F)F)c2)ccc1CN1CC(C(=O)O)C1`: the “activity change, negative = cytotoxicity” value was 3.52%.
As for `Oc1ccc(Nc2nc(-c3ccc(Cl)cc3)cs2)cc1`, the “activity change, negative = cytotoxicity” value was -26.4%.
As for `Cc1cc(F)c(C(=O)Nc2cccc(-c3nncn3C(C)C)n2)cc1-n1cnc(C2CC2)c1`, the Potency is 31.6 µM (active).
Still for that read-out and setting: with `Nc1ncccc1-c1nc2ccc(-c3ccccc3)nc2n1-c1ccc(C2(N)CCC2)cc1` the figure was 31.6 µM (active).
Turning to `COc1cc(C)[nH]c(=O)c1CN1CCc2c(Cl)cc([C@H](OC)C3COC3)c(Cl)c2C1=O`, the “activity change, negative = cytotoxicity” value is -11.1%.
In the case of `O=C(Nc1ccc(OC(F)(F)Cl)cc1)c1cnc(N2CC[C@@H](O)C2)c(-c2ccn[nH]2)c1`, the “activity change, negative = cytotoxicity” value is -24.5%.
For the molecule `CC(=O)N1CCC(Nc2cc(C(=O)NC[C@H](O)CN3CCc4ccccc4C3)ncn2)CC1`, the call was inactive.
In the case of `CO[C@H]1/C=C/O[C@@]2(C)Oc3c(C)c(O)c4c(O)c(c(/C=N\N5CCN(C6CCCC6)CC5)c(O)c4c3C2=O)NC(=O)/C(C)=C\C=C\[C@H](C)[C@H](O)[C@@H](C)[C@@H](O)[C@@H](C)[C@H](OC(C)=O)[C@@H]1C`, the “activity change, negative = cytotoxicity” value was -17.9%.
On to `COCCOC(=O)N1CCN(S(=O)(=O)c2cc(F)c(Oc3ccc(Cl)cc3)c(F)c2)C(C(=O)NO)C1` (stereo not drawn), for which the Potency is 31.6 µM (active).
As to `N#C/C(=C(/N)Sc1ccc(N)cc1)c1ccccc1C(F)(F)F`, the “activity change, negative = cytotoxicity” value was -16.7%.
On the same count and under the same terms, as for `C/C=C/C[C@@H](C)C(=O)[C@H]1C(=O)N[C@@H](C(C)C)C(=O)N(C)CC(=O)N(C)[C@@H](CC(C)C)C(=O)N[C@@H](C(C)C)C(=O)N(C)[C@@H](CC(C)C)C(=O)N[C@@H](C)C(=O)N[C@H](C)C(=O)N(C)[C@@H](CC(C)C)C(=O)N(C)[C@@H](CC(C)C)C(=O)N(C)[C@@H](C(C)C)C(=O)N1C`, the figure is -8.46% [at 27.1 µM].
As to `COc1cc2ncnc(Nc3ccc(O)c(Br)c3)c2cc1OC`, the result was inactive.
On to `Nc1cc(C(F)(F)F)c(-c2nc(N3CCOCC3)nc(N3CCOCC3)n2)cn1`, for which the Potency is 10 µM (active).
For `NS(=O)(=O)c1ccc(NC(=S)N2CCN(C/C=C/c3ccccc3)CC2)cc1`, the “activity change, negative = cytotoxicity” value was -24.4%.
`Cc1noc2c1-c1ccccc1C(c1ccc(Cl)cc1)=N[C@H]2CC(N)=O`: the outcome was inactive.
On to `O=C(O)/C(S)=C/c1ccc(I)cc1`, for which the “activity change, negative = cytotoxicity” value is 1.15%.
On to `C=C[C@H]1CN2CCC1C[C@@H]2C(O)c1ccnc2ccc(OC)cc12` (stereo partly drawn), for which the result was inactive.
Turning to `OCCn1cc(-c2ccc3c(c2)CC/C3=N\O)c(-c2ccncc2)n1`, the molecule was classed as inactive.
On the same count and under the same terms, as for `CNC(=O)[C@H](Cc1c[nH]c2ccccc12)NC(=O)[C@@H](CC(=O)NO)CC(C)C`, the entry is “inactive”; as for `CCn1c(=O)c(-c2ccc(-c3cncs3)cc2Cl)cc2cnc(Nc3ccc(N4CCN(C)CC4)cc3)nc21`, “inactive”.
Regarding `O=C(C(c1ccccc1)c1ccccc1)N1CCN(CC(O)COc2cccc3ncccc23)CC1` (stereo not drawn), the “activity change, negative = cytotoxicity” value is -23.9%.
On the same count and under the same terms, with `Cn1ncnc1[C@H]1c2n[nH]c(=O)c3cc(F)cc(c23)N[C@@H]1c1ccc(F)cc1` the figure was -31.4%.
In the case of `CNc1ncc2cc(-c3cc(NC(=O)NCCC(C)(C)C)c(F)cc3C)c(C)nc2n1`, the result was inactive.
Same read-out and setting: with `O=C(CCl)Nc1cccc(NC2=NS(=O)(=O)c3ccccc32)c1` the entry was “inactive”.
In the case of `CC(C)NC(=O)N1CC[C@H](N=C2Nc3cc(F)ccc3N(CC(F)F)c3ccc(Cl)cc32)C1`, the “activity change, negative = cytotoxicity” value is -6.46% [at 19 µM].
Turning to `COc1cc(N2CCN(C)CC2)ccc1Nc1ncc2c(n1)N(C)c1ccccc1C(=O)N2C`, the “activity change, negative = cytotoxicity” value is -4.56%.
Same read-out and setting: with `CCN(CC)C(=O)Cc1csc(NS(=O)(=O)c2cccc(Cl)c2C)n1` the figure was 4.32%; with `COc1ccc(C(=O)N2CCN(C(=O)/C=C/c3ccc(Br)cc3)CC2)cc1`, 0.45%.
Regarding `O=S(=O)(Nc1ccc(-c2cccnc2)c2cccnc12)c1cccc(C(F)(F)F)c1`, the Potency is 14.1 µM (active).
Turning to `Cc1sc2c(c1C)C(c1ccc(Cl)cc1)=N[C@@H](CC(=O)Nc1ccc(OCCOCCOCCOCCNc3cccc4c3C(=O)N(C3CCC(=O)NC3=O)C4=O)cc1)c1nnc(C)n1-2` (stereo partly drawn), the “activity change, negative = cytotoxicity” value was -11.3%.
For the molecule `CC(C)C[C@H](CO)Nc1nc(S[C@@H](C)c2ccccc2)nc2nc(N)sc12`, the Potency is 31.6 µM (active).
In the case of `CCC(C)CNCC(=O)N1CCc2sccc2C1c1cccc(C)n1` (stereo not drawn), the “activity change, negative = cytotoxicity” value was 0.183%.
The same measure, in the same setting: as for `CN(C)C/C=C/C(=O)Nc1cc2c(Nc3ccc(F)c(Cl)c3)ncnc2cc1O[C@H]1CCOC1`, the figure is 1.91%; as for `O=C(NO)C1(CS(=O)(=O)c2ccc(Oc3ccc(Cl)cc3)cc2)CCOCC1`, -17.4%.
In the case of `C=C1C(=O)O[C@@H]2[C@H]3C(C)=CC[C@@]34O[C@@]4(C)CC[C@@H]12`, the molecule was called inactive.
Turning to `O=C(O)CCCCN(CCc1ccccc1OCc1ccc(CCc2ccccc2)cc1)Cc1ccc(C(=O)O)cc1`, the “activity change, negative = cytotoxicity” value was 3.56%.
On the same count and under the same terms, with `CC1(C(=O)O)CCC2(C)CCC3(C)C(=CC(=O)C4C5(C)CCC(OC6OC(C(=O)O)C(O)C(O)C6OC6OC(C(=O)O)C(O)C(O)C6O)C(C)(C)C5CCC43C)C2C1` (stereo not drawn) the figure was 4.41%.
For the molecule `CNS(=O)(=O)Nc1nccc(Cc2c(C)c3ccc(Oc4ncccn4)cc3oc2=O)c1F`, the Potency is 14.1 µM (active).
